Consider 101 compounds from PubChem BioAssay AID463173 (ICCB-Longwood Screening Facility, Harvard Medical School, 2010).

Each structure is given as a SMILES string. Screen size: about 52,000 compounds; about 1,700 (3.3%) were called active. The list comes from a sample in which actives are over-represented; it also holds similar structures and randomly drawn compounds. A number with no mark means an inactive call. Rule as the data show it: active = survival mostly below about 52% (no sharp cut-off); inactive = mostly above about 56%.

The assay has as its system Wild type. Nature of the assay: growth inhibition of S. aureus wild type versus tarO mutant, primary screen, teichoic acid synthesis inhibitors, RN4220, OD600 (AID 463173). Particulars: S. aureus RN4220 wild type/DeltatarO growth, OD600, 18 h, stronger effect = lower value, screened at 18.75 µg/mL (by protocol).
As to `Cc1cccc(CCNC(=O)Cn2ncc3c(=O)oc4ccccc4c32)c1`, the survival is 76%.

Turning to `CCOc1ccc(Nc2nc(N)c(C(=O)c3ccccc3Cl)s2)cc1`, the survival was -2% (active). Take `CC(C)Cn1c(/C=C/c2ccc(F)cc2)nc2ccccc21`: the survival is -12% (active).

Turning to `CCc1ccccc1N1CC(c2nc3ccccc3n2CCCCOc2ccccc2OC)CC1=O` (stereo unspecified), the survival is 93%. With `Cc1ccc(-n2ncc(C(=O)NCc3ccc4c(c3)OCO4)c2C2CCN(C(=O)OC(C)(C)C)CC2)cc1C` the figure was 82%; with `Cc1cc(N2CCC(C)CC2)nc2ccc(NC(=O)CCC(=O)N3CCN(c4cccc(C(F)(F)F)c4)CC3)cc12`, 64%. In the case of `CN1CCN(c2ncc3c(n2)CCN(Cc2ccccc2Cl)C3)CC1` it was 71%; in that of `CCCn1c2ccccc2c2cnn(CC(=O)N3CCC(C)CC3)c(=O)c21`, 67%; in that of `CCOc1ccccc1CNC(=O)c1ccc(Cn2c(SCc3ccccc3)nc3cccnc32)cc1`, 69%. For `COc1ccc(-c2[nH]c(-c3ccccc3)nc2SCC(=O)NC2CCCC2)cc1`, the survival is 80%. In the case of `Cc1[nH]c2ccccc2c1C1(O)C(=O)N(Cc2ccccc2)c2ccc(Cl)cc21` (stereo unspecified) it was 28%; in that of `COC(=O)C(C)n1nnc2sc(-c3ccccc3)cc2c1=O` (stereo unspecified), 88%; in that of `Cc1ccc(Cn2c(C(=O)O)c(CNC3CCCC3)c3ccc(C)cc32)cc1`, 83%.

For `Cc1ccnc(N2CCC(C(=O)NCc3ccc(F)cc3)CC2)n1`, the survival is 105%. In the case of `O=C(Cn1c(=O)n(CCc2ccccc2)c(=O)c2cccnc21)Nc1ccc(F)cc1` it was 80%.

`Cc1nn(C)c2c1c(-c1ccccc1)cc(=O)n2Cc1c(F)cccc1Cl`: the survival was -6% (active). In the case of `COCC(C)NC(=O)C1=CC(c2ccc3c(c2)OCO3)=NS(=O)(=O)N1C` (stereo unspecified) it was 103%. Consider `CCOc1cccc(NC(=O)c2ccc(F)c(S(=O)(=O)N(CC)c3cccc(C)c3)c2)c1`, for which the survival is 82%. As for `Cc1ccc(-n2ncc3c(NCc4ccccc4)ncnc32)cc1C`, the survival was 67%.

Regarding `Cc1ccc(CNC(=O)c2c[nH]n3c(=O)c(Cc4ccc(F)cc4Cl)c(C)nc23)cc1`, the survival was -15% (active). In the case of `Cc1nc2c(-c3ccc(F)cc3)c(C)nn2c(C)c1CCC(=O)NCc1ccc(Cl)cc1` it was 91%; in that of `COc1ccc(Cl)cc1NC(=O)NCCn1c(=O)oc2ccc(C)cc21`, 62%; in that of `COc1ccc(-c2cc(C(F)(F)F)nc(SCC(=O)N3CCC(C)CC3)n2)cc1`, 55%.

For `CCOC(=O)C1CCCN(c2c(C(=O)c3ccc(OCC)cc3)cnc3ccccc23)C1` (stereo unspecified), the survival was 0% (active). In the case of `CS(=O)(=O)c1ccccc1-c1nnc(NC(=O)c2ccc3c(c2)OCCO3)o1` it was -6% (active); in that of `CCC1=NN(C(=O)Cc2ccccc2)C(O)(c2ccccc2)C1` (stereo unspecified), 107%; in that of `COc1ccc(N2CCN(C(=O)c3ccc(CS(=O)(=O)c4ccc(Br)cc4)o3)CC2)cc1`, 132%. For `Cc1cccc(Cn2c(-c3cccc(Br)c3)nc3ccccc32)c1`, the survival was 124%. In the case of `COC(=O)c1cc2oc3ccccc3c2n1Cc1ccccc1Cl`, the survival is 60%. For the compound `COc1ccc(C)cc1NCc1nnc2n1CCCCC2`, the survival was -3% (active). With `COc1ccc(C2c3c(-c4ccccc4O)n[nH]c3C(=O)N2Cc2ccco2)cc1` (stereo unspecified) the figure was 10% (active); with `Cc1ccc(-n2nc(C)c3c(C(=O)Nc4ccc(Br)c(C)c4)cc(C)nc32)cc1`, 78%. Consider `Cc1cc(C)nc(NS(=O)(=O)c2ccc(NC(=O)c3nc(SC(C)C)ncc3Cl)cc2)n1`, for which the survival was 79%. For the compound `O=C(CSc1nc(-c2ccc(F)cc2)cc(C(F)(F)F)n1)NCc1ccccc1`, the survival was 84%.

In the case of `CCCc1noc(-c2ccc(N3CCCCC3)c([N+](=O)[O-])c2)n1`, the survival was 77%.

Regarding `O=S(=O)(c1ccc(-c2csc(=Nc3ccc(F)cc3)n2CCCCCCO)cc1)N1CCCC1`, the survival was 55%. Turning to `O=C(NCCc1ccccc1Cl)c1cc2ccccn2n1`, the survival was 140%. In the case of `C#CCn1c(/C=C/c2ccc(Cl)cc2)nc2ccccc21` it was 23% (active); in that of `O=C(Nc1ccc(C(=O)OCc2cc(=O)n3c4c(sc3n2)CCCC4)cc1)c1cccc(F)c1`, 81%. On to `CCCN1C(=O)C(O)(CC(=O)c2ccc(OC)c(OC)c2)c2ccccc21` (stereo unspecified), for which the survival is 130%. In the case of `CCC(C)n1c(=O)c2sccc2n2c(CCCC(=O)Nc3ccc(F)cc3)nnc12` (stereo unspecified), the survival was 97%. Turning to `CCOC(=O)C(Cc1c[nH]c2ccccc12)NC(=O)COc1ccc(CC)cc1` (stereo unspecified), the survival was 32%. With `CN(C)CCNC(=O)c1ccc(Cn2c(=O)c3cccn3c3cccnc32)cc1` the figure was 89%; with `CCCc1cc(=O)oc2cc(C)c3c(-c4ccccc4)coc3c12`, 66%; with `CN(C)c1ccc(NC(=O)CSc2nc3ccsc3c(=O)n2CCCCCC(=O)O)cc1`, 70%. With `O=C(CSc1nnc(-c2cccs2)o1)Nc1cccc(C(F)(F)F)c1` the figure was 71%. Turning to `COc1cccc(-c2nn(C)c3sc(C(=O)N4CCN(c5cccc(C)c5)C(C)C4)cc23)c1` (stereo unspecified), the survival was 72%. In the case of `CCCCN(CC)C(=O)CSc1c2c(nc3ccc(Cl)cc13)CCCC2` it was -2% (active). With `CCOC(=O)c1[nH]c2c(c1Cc1ccccc1OC)C(=O)CC(c1ccccc1)C2` (stereo unspecified) the figure was 126%; with `O=C(Nc1ccc2nc(SCCOc3ccccc3Cl)sc2c1)c1cccs1`, 72%; with `COc1ccc(S(=O)(=O)N2CCC(n3c(C)nc4cccnc43)CC2)cc1Cl`, 131%. With `CC(C)(C)C(=O)Nc1cccc(-c2cn3cccnc3n2)c1` the figure was 70%; with `CCCSc1nc(=O)c2c(n1C)NC(=O)CC2c1cccc(F)c1F` (stereo unspecified), 82%.

Take `Cc1ccc(OCCCCn2c(-c3ccc(Cl)cc3)nc3ccccc3c2=O)cc1`: the survival is 67%. In the case of `CCCN(C(=O)c1c(C)oc2ncnc(N3CCOCC3)c12)c1ccc(Cl)c(Cl)c1`, the survival was 74%. In the case of `COc1ccc(-c2cc(C(=O)Nc3c(Cl)cccc3Cl)no2)cc1OC` it was 79%; in that of `Cc1cc(C)cc(Nc2cc(-c3ccccc3)nc(C)n2)c1`, 10% (active). Consider `Cc1cc(C)c(NC(=O)CSc2ccnc(=O)[nH]2)c(C)c1`, for which the survival was 74%.

For the compound `Cc1nc2nc(NC(=O)c3ccc(F)cc3)[nH]n2c(=O)c1Cc1ccccc1`, the survival was 88%. In the case of `Cc1nn2c(C)c(C(=O)NCC(C)c3ccccc3)cnc2c1-c1ccccc1` (stereo unspecified) it was 75%; in that of `CCC(C(=O)Nc1ccc(C(C)=O)cc1)n1cnc2nc3c(cc2c1=O)CCCC3` (stereo unspecified), 63%; in that of `CCCCN(c1ccccc1)c1ncnc2c1cnn2-c1cccc(C)c1`, 68%. For the compound `O=S(=O)(NCCc1csc2nc(-c3ccc(Cl)cc3)nn12)c1cccs1`, the survival was 72%. Consider `CN(C)c1ccc(C(CNS(=O)(=O)c2ccc(F)cc2)N2CCCC2)cc1` (stereo unspecified), for which the survival is 124%. As to `CCCN(Cc1cccs1)C(=O)Nc1ccc(Br)cc1F`, the survival is 76%. With `COC(=O)c1cc2oc(C)cc2n1Cc1ccc(Cl)cc1`, the survival is 72%.

Turning to `O=c1c2ccccc2n(Cc2cccc(Cl)c2)c(=O)n1Cc1ccccc1`, the survival was 96%. In the case of `Cc1ccc(-n2cnc3cc(C(=O)NCc4ccccc4Cl)ccc32)c(C)c1`, the survival is 10% (active).

As for `COc1ccc(Cn2c(SCC(=O)Nc3ccc(OC)cc3)nc3ccccc32)cc1`, the survival was 85%. With `COc1ccc(C(CC(=O)Nc2cc(Cl)c(OC)cc2OC)N2Cc3ccccc3C2=O)cc1` (stereo unspecified) the figure was -3% (active); with `COC(=O)c1c(NC(=O)/C(C#N)=C/c2ccc(OC)cc2)sc2c1C(C(=O)OC)CC2` (stereo unspecified), 71%; with `Cc1nc2nc(NCc3cccc(Br)c3)[nH]n2c(=O)c1Cc1ccccc1`, 68%. On to `Cc1ccc2oc(-c3ccc(C)c(NC(=O)C(C)(C)Oc4ccc(Cl)cc4)c3)nc2c1`, for which the survival is 43%. With `Cc1ccccc1C(=O)Nc1ccccc1C(=O)OCc1cc(=O)n2ccsc2n1` the figure was 98%; with `COc1ccc(Nc2nn(-c3ccc(OC(F)(F)F)cc3)nc2C(C)=O)cc1`, 95%; with `CCN(CC)C(=O)Cn1c(SCC(=O)Nc2ccc(C)c(C)c2)nc2ccccc21`, 133%. With `CCCCCNC(=O)c1ccc2c(c1)ncn2-c1cccc(C)c1` the figure was -3% (active); with `CC(C)c1ccc(NC(=O)c2ccc3oc(=O)c(S(=O)(=O)c4ccc(F)cc4)cc3c2)cc1`, 70%. With `O=C(CCn1nnc(-c2cccs2)n1)NC1CCCCC1` the figure was 115%; with `CCc1cccc(NC(=O)Cn2c(=O)ccc3cc(S(=O)(=O)N4CCC(C)CC4)ccc32)c1`, 129%; with `Cc1nc(C)c(CC(=O)O)c(=O)[nH]1`, 112%. Consider `CC(C)C(=O)Nc1nnc(SCc2cc(=O)n3ccccc3n2)s1`, for which the survival was 117%. In the case of `CCOC(=O)c1c(-c2ccccc2)oc2ccc(NS(=O)(=O)c3ccc(C)cc3C)cc12` it was 51%; in that of `COc1cc(C(=O)N2CCC(c3ccncc3)CC2)cc(OC)c1OC`, 78%; in that of `CCOC(=O)c1cnc2ccc(C(=O)OC)cc2c1Nc1ccccc1CC`, -1% (active). In the case of `Cn1c(COc2ccccc2Br)nc2ccccc21` it was 106%. With `O=c1oc2ccccc2n1CCCOc1ccccc1Cl` the figure was 0% (active); with `CC(C)/C=N/NC(=O)c1ccc2c(c1)NC(=O)C(C)(C)O2`, 108%; with `O=C(COc1ccccc1Cl)N(Cc1ccco1)Cc1ccco1`, 81%.

For the compound `Cc1ccc(Cl)cc1NC(=O)CN1C(=O)c2cccc3cccc1c23`, the survival is 71%. In the case of `O=c1c(NCCc2ccc(Cl)cc2)nccn1-c1ccccc1` it was 14% (active). In the case of `CCc1cccc(NS(=O)(=O)c2ccc3c(c2)CC(C)N3C(=O)C2CC2)c1` (stereo unspecified), the survival was 80%. In the case of `Cc1cccc(C)c1OCc1cc(=O)n2c3c(sc2n1)CCCC3` it was -1% (active); in that of `O=C(CN1C(=O)CSC1=O)N1CCCCC1`, 97%. With `CCOc1cccc(CC(=O)N2CCc3c([nH]c4ccccc34)C2c2ccccc2)c1OCC` (stereo unspecified) the figure was 81%; with `Cc1ccc(Cl)cc1N1CCN(C(=O)C2CCN(S(=O)(=O)c3ccc4c(c3)oc(=O)n4C)CC2)CC1`, 66%.

`CC(C)c1ccc(S(=O)(=O)Nc2ccc(O)c(Sc3nc4ccccc4s3)c2)cc1`: the survival is 0% (active). In the case of `CCN(CC)C(=O)Cn1c(=O)nc(-c2ccccc2F)c2cc(Cl)ccc21` it was 73%; in that of `COc1ccc2c(c1)c1c(c(=O)n(-c3cccc(C)c3)c(=O)n1CC(=O)NCCC1=CCCCC1)n2C`, 74%. In the case of `Cc1cc(C)cc(N(CC(=O)Nc2c(C)cc(C)cc2C)S(=O)(=O)c2c(C)nn(C)c2C)c1` it was -6% (active); in that of `COc1ccccc1NC(=O)C1=C(C)Nc2nc(SCc3ccccc3)nn2C1c1ccncc1` (stereo unspecified), 83%.
